Common to all, as to assay: DAPPL (digital affinity profiling via proximity ligation, sequencing); 10 mM Tris-HCl pH 7.5, 50 mM NaCl, 1 mM DTT, 4% glycerol, room temperature, 30 min; GST-TFs on glutathione beads, 16-mer random dsDNA library, 0.1% formaldehyde crosslink after washing; high values mean tight binding
One experiment addresses ELF1 (Homo sapiens, UniProt P32519 1-619). As to conditions: protein: recombinant; tags: N-terminal GST; dsDNA, one strand shown. An outline of the steps: (§1)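 Human transcription factors carrying a GST fusion were produced in yeast, bound to glutathione beads, tagged with DNA barcodes and pooled together with a tag-only sample. Each pool was held with 200 nmole of a random double-stranded 16-mer DNA library in Tris/NaCl/DTT/glycerol buffer for 30 min at room temperature, then washed, crosslinked in 0.1% formaldehyde, proximity-ligated with BsaI/T4 ligase (1 h, 37 °C), PCR-amplified and sequenced on an Illumina NextSeq500. Binding signal is the read frequency of each hexamer for a given factor divided by its frequency in the tag-only sample.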

In another experiment the target is T1, ELK3 (Homo sapiens, UniProt P41970 1-407).
T1 sequence: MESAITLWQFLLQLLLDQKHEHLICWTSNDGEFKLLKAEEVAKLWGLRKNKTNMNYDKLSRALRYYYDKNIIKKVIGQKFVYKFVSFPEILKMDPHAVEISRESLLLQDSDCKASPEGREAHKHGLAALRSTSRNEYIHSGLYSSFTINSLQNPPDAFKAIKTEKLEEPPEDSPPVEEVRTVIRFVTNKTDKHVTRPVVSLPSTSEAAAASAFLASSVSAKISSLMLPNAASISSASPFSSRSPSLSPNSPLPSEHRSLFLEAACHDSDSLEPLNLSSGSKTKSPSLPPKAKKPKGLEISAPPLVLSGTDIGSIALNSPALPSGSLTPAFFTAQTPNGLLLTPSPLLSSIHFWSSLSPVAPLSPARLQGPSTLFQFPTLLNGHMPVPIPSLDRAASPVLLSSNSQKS
As to conditions: protein: recombinant; tags: N-terminal GST; dsDNA, one strand shown. The procedure, abridged:
as §1

For the next experiment, the target named is HSF1 (Homo sapiens, UniProt Q00613 1-529). As to conditions: protein: recombinant; tags: N-terminal GST; chain copies: 3; dsDNA, one strand shown. The procedure, abridged:
as §1

The next experiment concerns the target ELF4 (Homo sapiens, UniProt Q99607 1-663). As to conditions: protein: recombinant; tags: N-terminal GST; dsDNA, one strand shown. An outline of the steps:
as §1

The next experiment has as its target T2, ETV2 (Homo sapiens, UniProt O00321 1-342).
T2 sequence: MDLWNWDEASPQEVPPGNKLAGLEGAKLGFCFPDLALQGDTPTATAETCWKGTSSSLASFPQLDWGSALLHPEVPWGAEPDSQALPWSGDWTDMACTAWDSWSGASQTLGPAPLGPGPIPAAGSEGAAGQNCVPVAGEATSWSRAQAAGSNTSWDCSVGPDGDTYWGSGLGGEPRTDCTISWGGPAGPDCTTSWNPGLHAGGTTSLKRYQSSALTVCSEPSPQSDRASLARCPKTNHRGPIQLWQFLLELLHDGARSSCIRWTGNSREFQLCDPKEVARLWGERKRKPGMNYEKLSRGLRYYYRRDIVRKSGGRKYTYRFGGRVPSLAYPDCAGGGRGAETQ
As to conditions: protein: recombinant; tags: N-terminal GST; dsDNA, one strand shown. The procedure, abridged: as §1

The target in another experiment is T3, ELF3 (Homo sapiens, UniProt P78545 1-371).
T3 sequence: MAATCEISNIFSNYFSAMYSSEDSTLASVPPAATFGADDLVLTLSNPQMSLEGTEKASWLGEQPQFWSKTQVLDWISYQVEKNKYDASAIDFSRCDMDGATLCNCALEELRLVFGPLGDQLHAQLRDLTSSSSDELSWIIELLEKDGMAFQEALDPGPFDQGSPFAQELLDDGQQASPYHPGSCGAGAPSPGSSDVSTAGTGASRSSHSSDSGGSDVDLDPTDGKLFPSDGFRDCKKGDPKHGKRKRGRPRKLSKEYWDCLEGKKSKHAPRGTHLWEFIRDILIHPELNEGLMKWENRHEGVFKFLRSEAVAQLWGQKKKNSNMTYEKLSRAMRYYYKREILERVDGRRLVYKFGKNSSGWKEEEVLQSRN
As to conditions: protein: recombinant; tags: N-terminal GST; dsDNA, one strand shown. An outline of the steps: as §1

The next experiment deals with ETV6 (Homo sapiens, UniProt P41212 1-452). As to conditions: protein: recombinant; tags: N-terminal GST; dsDNA, one strand shown. An outline of the steps: as §1
ETV6, sequence (P41212 whole entry): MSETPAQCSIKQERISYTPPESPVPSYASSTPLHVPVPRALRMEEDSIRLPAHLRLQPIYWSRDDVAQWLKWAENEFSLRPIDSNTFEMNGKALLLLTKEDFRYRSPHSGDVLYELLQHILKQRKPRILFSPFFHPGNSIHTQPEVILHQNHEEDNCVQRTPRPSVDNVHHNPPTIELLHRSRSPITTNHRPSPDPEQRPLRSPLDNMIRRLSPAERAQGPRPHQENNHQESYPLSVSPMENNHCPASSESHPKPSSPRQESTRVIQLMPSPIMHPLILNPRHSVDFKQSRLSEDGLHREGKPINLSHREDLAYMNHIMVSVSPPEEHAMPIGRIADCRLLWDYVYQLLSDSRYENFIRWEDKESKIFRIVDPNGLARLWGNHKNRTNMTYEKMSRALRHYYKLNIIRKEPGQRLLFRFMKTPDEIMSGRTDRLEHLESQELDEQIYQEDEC

ELF4, sequence (Q99607 whole entry): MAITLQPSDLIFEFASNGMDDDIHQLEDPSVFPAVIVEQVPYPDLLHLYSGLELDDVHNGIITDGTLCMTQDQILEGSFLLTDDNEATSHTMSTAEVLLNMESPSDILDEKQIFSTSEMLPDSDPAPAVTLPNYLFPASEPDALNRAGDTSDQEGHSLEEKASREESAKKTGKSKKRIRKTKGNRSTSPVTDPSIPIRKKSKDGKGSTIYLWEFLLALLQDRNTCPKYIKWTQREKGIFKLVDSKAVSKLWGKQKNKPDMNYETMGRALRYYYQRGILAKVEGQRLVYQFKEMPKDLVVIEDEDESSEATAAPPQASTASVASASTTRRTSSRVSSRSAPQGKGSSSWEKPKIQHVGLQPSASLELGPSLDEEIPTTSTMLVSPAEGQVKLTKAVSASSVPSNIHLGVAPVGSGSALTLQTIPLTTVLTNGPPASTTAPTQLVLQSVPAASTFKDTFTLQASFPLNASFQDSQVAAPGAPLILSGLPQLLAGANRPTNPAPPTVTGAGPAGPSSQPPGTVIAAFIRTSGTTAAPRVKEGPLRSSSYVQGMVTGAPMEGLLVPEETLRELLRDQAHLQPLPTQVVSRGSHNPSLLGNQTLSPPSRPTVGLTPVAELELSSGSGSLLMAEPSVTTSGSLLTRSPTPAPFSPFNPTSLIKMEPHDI
ELF1, sequence (P32519 whole entry, the tested form may be a part): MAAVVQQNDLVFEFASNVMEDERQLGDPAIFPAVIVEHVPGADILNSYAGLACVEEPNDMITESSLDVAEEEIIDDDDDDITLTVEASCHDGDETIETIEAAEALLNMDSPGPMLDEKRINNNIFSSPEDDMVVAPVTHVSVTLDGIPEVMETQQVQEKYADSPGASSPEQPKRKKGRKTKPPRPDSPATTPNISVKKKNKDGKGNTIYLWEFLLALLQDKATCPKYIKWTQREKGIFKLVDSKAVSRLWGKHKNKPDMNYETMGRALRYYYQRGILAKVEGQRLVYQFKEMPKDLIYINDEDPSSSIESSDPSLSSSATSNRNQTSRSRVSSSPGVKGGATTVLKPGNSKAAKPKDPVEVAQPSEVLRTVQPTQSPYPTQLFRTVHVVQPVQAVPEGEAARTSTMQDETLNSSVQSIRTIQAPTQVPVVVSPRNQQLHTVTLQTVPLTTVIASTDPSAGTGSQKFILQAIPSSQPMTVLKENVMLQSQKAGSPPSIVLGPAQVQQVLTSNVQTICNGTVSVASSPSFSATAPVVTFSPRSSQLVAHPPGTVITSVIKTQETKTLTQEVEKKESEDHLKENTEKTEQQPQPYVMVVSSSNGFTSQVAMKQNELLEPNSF
HSF1, sequence (Q00613 whole entry): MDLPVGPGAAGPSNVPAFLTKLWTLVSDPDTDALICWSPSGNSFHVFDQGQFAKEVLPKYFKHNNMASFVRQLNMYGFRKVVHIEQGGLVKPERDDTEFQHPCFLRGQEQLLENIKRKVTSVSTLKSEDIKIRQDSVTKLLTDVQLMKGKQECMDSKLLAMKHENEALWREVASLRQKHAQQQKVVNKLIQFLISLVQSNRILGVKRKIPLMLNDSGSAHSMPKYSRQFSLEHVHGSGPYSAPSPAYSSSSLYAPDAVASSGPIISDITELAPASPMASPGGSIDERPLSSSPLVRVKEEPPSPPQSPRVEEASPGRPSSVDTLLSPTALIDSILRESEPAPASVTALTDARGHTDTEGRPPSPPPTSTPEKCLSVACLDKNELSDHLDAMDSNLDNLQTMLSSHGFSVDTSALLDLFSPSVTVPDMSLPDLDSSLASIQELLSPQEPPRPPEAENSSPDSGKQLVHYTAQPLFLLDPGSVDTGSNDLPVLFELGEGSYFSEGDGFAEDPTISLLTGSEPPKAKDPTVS

With GAATGA, the binding signal with ELF1 is 1 fold enrichment (6-mer frequency, TF over GST control); with ELK3, 1.02 fold enrichment (6-mer frequency, TF over GST control); with HSF1, 1.15 fold enrichment (6-mer frequency, TF over GST control); with ELF4, 1 fold enrichment (6-mer frequency, TF over GST control); with ETV2 it was 1.11 fold enrichment (6-mer frequency, TF over GST control); in the experiment with ELF3 it was 1.07 fold enrichment (6-mer frequency, TF over GST control). In the experiment with ETV6, the binding signal was 1.02 fold enrichment (6-mer frequency, TF over GST control).

These data come from paper PMC7862700, “An all-to-all approach to the identification of sequence-specific readers for epigenetic DNA modifications on cytosine”.
